What was measured:
Assay in all cases: DAPPL (digital affinity profiling via proximity ligation, sequencing); 10 mM Tris-HCl pH 7.5, 50 mM NaCl, 1 mM DTT, 4% glycerol, room temperature, 30 min; GST-TFs on glutathione beads, 16-mer random dsDNA library, 0.1% formaldehyde crosslink after washing; high values mean tight binding
Settings in all cases: protein: recombinant; tags: N-terminal GST; dsDNA, one strand shown
[1] = target: ETV1 (Homo sapiens, UniProt P50549 1-477)
Outline: (§1)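 After expression in yeast as GST fusions, human transcription factors were bound to glutathione beads, DNA-barcoded and mixed with a tag-only sample. The pools were incubated with 200 nmole of a 16-mer random double-stranded DNA library in Tris/NaCl/DTT/glycerol buffer (30 min, room temperature), washed and crosslinked with 0.1% formaldehyde. Proximity ligation with BsaI/T4 ligase ran for 1 h at 37 °C, before PCR amplification and sequencing on an Illumina NextSeq500. Binding signal is a hexamer's read frequency for a factor divided by its frequency for the tag-only sample.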

[2] = target: T1, ERF (Homo sapiens, UniProt P50548 1-548)
T1 sequence: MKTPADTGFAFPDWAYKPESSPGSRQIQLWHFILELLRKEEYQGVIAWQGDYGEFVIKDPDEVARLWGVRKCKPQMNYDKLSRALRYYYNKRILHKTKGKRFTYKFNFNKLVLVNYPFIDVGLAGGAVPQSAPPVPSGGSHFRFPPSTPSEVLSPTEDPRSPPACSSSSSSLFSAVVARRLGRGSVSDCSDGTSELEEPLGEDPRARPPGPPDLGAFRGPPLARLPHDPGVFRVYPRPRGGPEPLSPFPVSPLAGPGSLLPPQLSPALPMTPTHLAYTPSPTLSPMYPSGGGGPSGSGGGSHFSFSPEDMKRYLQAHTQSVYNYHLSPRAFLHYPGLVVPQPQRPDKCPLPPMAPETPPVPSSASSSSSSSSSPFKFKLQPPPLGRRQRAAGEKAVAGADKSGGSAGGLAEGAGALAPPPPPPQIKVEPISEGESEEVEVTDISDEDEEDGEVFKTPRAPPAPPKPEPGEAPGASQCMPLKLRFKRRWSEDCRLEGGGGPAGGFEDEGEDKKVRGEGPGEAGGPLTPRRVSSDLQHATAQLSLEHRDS
Outline: as §1

[3] = target: T2, ETV3L (Homo sapiens, UniProt Q6ZN32 1-361)
T2 sequence: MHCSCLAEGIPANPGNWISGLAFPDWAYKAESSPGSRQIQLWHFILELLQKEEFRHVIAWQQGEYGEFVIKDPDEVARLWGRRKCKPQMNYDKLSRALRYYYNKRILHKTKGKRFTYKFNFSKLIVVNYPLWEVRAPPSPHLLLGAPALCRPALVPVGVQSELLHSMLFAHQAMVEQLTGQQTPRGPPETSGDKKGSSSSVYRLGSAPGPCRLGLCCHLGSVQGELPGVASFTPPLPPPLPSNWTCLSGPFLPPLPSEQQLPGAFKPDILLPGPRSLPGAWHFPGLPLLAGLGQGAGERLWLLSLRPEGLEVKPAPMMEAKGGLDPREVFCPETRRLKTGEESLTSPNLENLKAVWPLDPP
Outline: as §1

[4] = target: T3, ETS2 (Homo sapiens, UniProt P15036 1-469)
T3 sequence: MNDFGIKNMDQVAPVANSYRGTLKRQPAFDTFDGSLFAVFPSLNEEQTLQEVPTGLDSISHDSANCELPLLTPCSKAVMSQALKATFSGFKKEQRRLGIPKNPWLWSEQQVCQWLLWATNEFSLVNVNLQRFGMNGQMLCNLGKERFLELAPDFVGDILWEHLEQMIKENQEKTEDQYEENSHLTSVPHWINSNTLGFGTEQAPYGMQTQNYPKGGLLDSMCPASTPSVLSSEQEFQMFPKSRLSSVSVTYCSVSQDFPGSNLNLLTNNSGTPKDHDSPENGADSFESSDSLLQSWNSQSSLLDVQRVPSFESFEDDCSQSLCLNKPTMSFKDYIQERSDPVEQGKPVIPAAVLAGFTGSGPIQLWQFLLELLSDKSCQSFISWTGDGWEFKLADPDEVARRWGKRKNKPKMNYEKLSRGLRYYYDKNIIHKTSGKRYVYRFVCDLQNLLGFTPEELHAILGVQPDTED
Outline: as §1

[5] = target: T4, SPDEF (Homo sapiens, UniProt O95238 1-335)
T4 sequence: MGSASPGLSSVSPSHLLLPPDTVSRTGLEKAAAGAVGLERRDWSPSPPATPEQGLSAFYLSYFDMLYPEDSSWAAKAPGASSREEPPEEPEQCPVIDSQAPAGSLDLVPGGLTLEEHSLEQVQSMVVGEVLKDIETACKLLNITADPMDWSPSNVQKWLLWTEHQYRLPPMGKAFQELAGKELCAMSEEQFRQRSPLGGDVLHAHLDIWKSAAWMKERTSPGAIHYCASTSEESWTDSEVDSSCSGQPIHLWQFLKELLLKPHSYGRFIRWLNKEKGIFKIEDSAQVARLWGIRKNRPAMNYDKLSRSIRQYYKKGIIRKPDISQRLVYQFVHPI
Outline: as §1

[6] = target: T5, ETV7 (Homo sapiens, UniProt Q9Y603 1-341)
T5 sequence: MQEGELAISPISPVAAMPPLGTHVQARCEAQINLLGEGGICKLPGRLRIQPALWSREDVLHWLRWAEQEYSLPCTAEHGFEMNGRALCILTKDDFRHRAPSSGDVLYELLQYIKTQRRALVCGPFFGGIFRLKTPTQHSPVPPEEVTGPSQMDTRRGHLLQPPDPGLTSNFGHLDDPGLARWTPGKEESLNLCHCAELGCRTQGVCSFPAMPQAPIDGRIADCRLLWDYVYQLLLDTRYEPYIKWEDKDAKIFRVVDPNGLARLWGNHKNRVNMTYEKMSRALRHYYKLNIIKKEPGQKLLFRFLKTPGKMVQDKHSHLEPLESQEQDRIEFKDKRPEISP
Outline: as §1

[7] = target: T6, ELF5 (Homo sapiens, UniProt Q9UKW6-2 1-255)
T6 sequence: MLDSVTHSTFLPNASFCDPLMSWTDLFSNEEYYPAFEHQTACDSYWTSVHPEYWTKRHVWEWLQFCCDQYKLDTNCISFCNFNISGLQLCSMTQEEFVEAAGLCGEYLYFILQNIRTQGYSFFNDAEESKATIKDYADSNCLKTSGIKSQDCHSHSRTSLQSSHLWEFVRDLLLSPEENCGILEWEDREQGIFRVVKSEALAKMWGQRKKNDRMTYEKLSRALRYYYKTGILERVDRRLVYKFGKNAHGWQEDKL
Outline: as §1

[8] = target: T7, ETV3 (Homo sapiens, UniProt P41162-2 1-143)
T7 sequence: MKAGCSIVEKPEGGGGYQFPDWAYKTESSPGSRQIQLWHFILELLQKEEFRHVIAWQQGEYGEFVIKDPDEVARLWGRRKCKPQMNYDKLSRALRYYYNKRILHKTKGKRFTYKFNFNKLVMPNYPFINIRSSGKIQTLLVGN
Outline: as §1

[9] = target: ETV6 (Homo sapiens, UniProt P41212 1-452)
ETV6, sequence (P41212 whole entry): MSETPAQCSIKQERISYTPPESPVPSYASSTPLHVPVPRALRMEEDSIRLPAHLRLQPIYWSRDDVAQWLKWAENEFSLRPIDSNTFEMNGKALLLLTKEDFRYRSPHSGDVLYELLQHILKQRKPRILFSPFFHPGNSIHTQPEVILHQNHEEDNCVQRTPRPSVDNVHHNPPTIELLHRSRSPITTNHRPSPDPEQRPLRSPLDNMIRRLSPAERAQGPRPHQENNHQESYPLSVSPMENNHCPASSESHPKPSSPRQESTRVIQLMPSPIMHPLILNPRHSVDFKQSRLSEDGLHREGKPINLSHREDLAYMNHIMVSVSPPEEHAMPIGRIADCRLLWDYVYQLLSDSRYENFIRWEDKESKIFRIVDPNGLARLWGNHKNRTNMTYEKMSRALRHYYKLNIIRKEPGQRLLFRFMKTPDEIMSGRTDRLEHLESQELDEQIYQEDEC
Outline: as §1

ETV1, sequence (P50549 whole entry, the tested form may be a part): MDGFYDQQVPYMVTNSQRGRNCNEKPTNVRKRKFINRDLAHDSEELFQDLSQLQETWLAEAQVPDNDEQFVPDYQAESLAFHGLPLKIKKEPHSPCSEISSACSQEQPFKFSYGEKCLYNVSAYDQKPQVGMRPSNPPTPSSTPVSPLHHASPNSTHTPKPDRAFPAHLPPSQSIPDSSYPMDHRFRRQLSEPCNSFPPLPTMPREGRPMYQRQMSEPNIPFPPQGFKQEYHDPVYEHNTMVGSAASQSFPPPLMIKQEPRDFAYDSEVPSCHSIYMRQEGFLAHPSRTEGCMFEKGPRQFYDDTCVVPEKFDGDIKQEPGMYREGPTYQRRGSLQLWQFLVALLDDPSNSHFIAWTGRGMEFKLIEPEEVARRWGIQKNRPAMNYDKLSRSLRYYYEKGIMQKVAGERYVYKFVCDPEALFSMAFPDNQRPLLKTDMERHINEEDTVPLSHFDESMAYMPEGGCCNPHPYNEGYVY

Q: How did the binding signal [1] turn out when TCTCGG was run?
A: 1.38 fold enrichment (6-mer frequency, TF over GST control)

Q: What about the binding signal [2] of the same sequence?
A: 1.24 fold enrichment (6-mer frequency, TF over GST control)

Q: And the binding signal [3]?
A: 1.48 fold enrichment (6-mer frequency, TF over GST control)

Q: What about the binding signal [4] of the same sequence?
A: 1.3 fold enrichment (6-mer frequency, TF over GST control)

Q: And the binding signal [5]?
A: 1.24 fold enrichment (6-mer frequency, TF over GST control)

Q: And the binding signal [6]?
A: 1.23 fold enrichment (6-mer frequency, TF over GST control)

Q: What about the binding signal [7] of the same sequence?
A: 1.32 fold enrichment (6-mer frequency, TF over GST control)

Q: What about the binding signal [8] of the same sequence?
A: 1.37 fold enrichment (6-mer frequency, TF over GST control)

Q: What about the binding signal [9] of the same sequence?
A: 1.33 fold enrichment (6-mer frequency, TF over GST control)
